Shown is part of a subset that was picked to be rich in hits.
HIV RNase H inh-1 – inhibitors of HIV-1 reverse transcriptase RNase H. P04585. RT-RNase H RNA/DNA duplex cleavage, fluorescence. inhibition, % at 10 µM. hit rate 1.9% among 65,000. AID 565; in the data active = inhibition above about 50%
HIV RNase H inh-2 – confirmation of HIV-1 reverse transcriptase RNase H inhibitors; shares compounds with HIV RNase H inh-1; Recombinant RT RNase H, fluorescent RNA/DNA duplex cleavage; inhibition, % at 10 µM; hit rate 39% among 1,000; in the data active = inhibition above about 48%
Of the large screens only hits and unclear results are named; the others gave an inactive call (follow-up assays come after a bar, where shown).

Clc1ccccc1-c1nnc2sc(-c3ccncc3)nn12	none
O=C(Nc1cccc(-c2cnc3ccccc3n2)c1)c1ccco1	none
CCOc1cc(C2CC(=O)N3CN(C4CCCCC4)CSC3=C2C#N)ccc1O (stereo unspecified)	HIV RNase H inh-1 78.7 | HIV RNase H inh-2 71.5
Cc1oc(-c2ccc(Cl)cc2)cc1-c1nn2c(-c3ccoc3C)nnc2s1	HIV RNase H inh-1 86.2 | HIV RNase H inh-2 55.2
CC(C)Oc1ccc(C(=O)NC2CCS(=O)(=O)C2)cc1 (stereo unspecified)	none
Cc1cc(NC(=O)c2cc(C3CC3)on2)n(-c2ccccc2)n1	none
CC(NC(=O)CNC(=O)OCc1ccccc1)C(=O)N1CC(O)CC1C(=O)OCc1ccccc1 (stereo unspecified)	HIV RNase H inh-1 65.8 | HIV RNase H inh-2 inactive
COc1cc(C2C(C#N)=C(N)Oc3cc(C)n(Cc4ccccn4)c(=O)c32)cc2c1OCO2 (stereo unspecified)	none
CCC(C)(C)n1nnnc1C(c1ccc(O)c(OC)c1)N1CCN(c2nc3ccccc3s2)CC1 (stereo unspecified)	HIV RNase H inh-1 56 | HIV RNase H inh-2 inactive
COc1cc2cc(C(c3nnnn3C3CCCC3)N3CCc4ccccc43)c(=O)[nH]c2cc1OC (stereo unspecified)	none
COc1ccc2cc3cc(C(=O)Nc4ccccc4N4CCN(C)CC4)oc3nc2c1	none
COc1ccc(CN(CCCN2CCOCC2)C(=O)Nc2ccccc2)cc1OC	none
COc1ccc(-c2nn3cnnc3s2)cc1OC	none
COc1ccc(NC(=O)Cn2nnc(-c3ccccc3N)n2)cc1OC	none
CCOC(=O)N1CCN(C(=O)Cn2ncn3nc(-c4cccs4)cc3c2=O)CC1	none
CCCc1cc(C(N)=O)c(NC(=O)c2ccco2)s1	none
N#CC1=C(c2ccccc2)N=P(N2CCOCC2)(N2CCOCC2)N=C1N1CCOCC1	none
CCOC(=O)c1ccc(NC(=O)c2nn(CC)cc2Br)cc1	none
O=C(C1CCN(S(=O)(=O)c2ccc(F)cc2)CC1)N1CCOCC1	none
CC(=O)N1CCN(c2nc3cc4c(cc3nc2NS(=O)(=O)c2ccccc2)OCCO4)CC1	none
COc1ccc(-c2ccc(C(=S)N3CCN(C(C)=O)CC3)o2)cc1	none
CCOC(=O)CS(=O)(=O)c1nc(-c2ccccc2)cc(C(F)(F)F)n1	none
COc1ccc(S(=O)(=O)NCC2CCC(C(=O)N3CCC4(CC3)OCCO4)CC2)cc1 (stereo unspecified)	none
O=C(Nc1ccccc1N1CCCC1)c1ccc2c(c1)OCO2	none
COC(=O)c1cc(NC(=O)Cn2c(=O)cnc3ccccc32)cc(C(=O)OC)c1	none
CCOC(=O)Cc1c(C)nc2c(-c3cccc(Br)c3)c[nH]n2c1=O	none
CC(=O)Nc1nnc(S(N)(=O)=O)s1	none
COc1ccc(-c2[nH]ncc2-c2cnn(-c3ccccc3)c2)c(O)c1	none
C=CCOc1ccc(CC2C(=O)N(C)C(=O)N(C)C2=O)cc1	HIV RNase H inh-1 56 | HIV RNase H inh-2 88
COc1ccc(-n2nnnc2SCC(=O)Nc2cccc(C)n2)cc1OC	none
Cc1ccc(NC(=O)CCNS(=O)(=O)c2cccc3nonc23)cc1	none
CCCCCCn1c(SCC(=O)OC)nc2c1c(=O)[nH]c(=O)n2C	HIV RNase H inh-1 92.5 | HIV RNase H inh-2 65.6
CN(C)CCNC(=O)c1ccc(CS(=O)(=O)c2ccc(Br)cc2)o1	none
N#Cc1c(NC(=O)CCn2cnc3ccccc3c2=O)oc(-c2ccccc2)c1-c1ccccc1	none
O=C(Nc1cc(C(F)(F)F)ccc1N1CCOCC1)C1Cc2ccccc2CN1C(=O)c1ccco1 (stereo unspecified)	none
CCCN1CCC(N2CCN(c3cccc(C(F)(F)F)c3)CC2)CC1	none
Cc1cc(NC(=O)c2ccc3c(c2)C(=O)N(CCC(C)C)C3=O)no1	none
CCOc1ccc(/C(O)=C2/C(=O)C(=O)N(CCCn3ccnc3)C2c2cccs2)cc1Cl (stereo unspecified)	none
CCCCn1c(=O)[nH]c(=O)c2c1nc(-c1ccncc1)n2CCOC	none
Cc1cc2nc(-c3ccc(SCC(=O)N4CCN(C(=O)c5ccco5)CC4)nc3)[nH]c2cc1C	HIV RNase H inh-1 74.0 | HIV RNase H inh-2 inactive
COc1ccc2c(c1)S/C(=C\C(=O)c1ccncc1)N2C	HIV RNase H inh-1 67 | HIV RNase H inh-2 inactive
O=C(Nc1nnc(COc2ccccc2)s1)c1ccco1	none
CCCCCSc1nc2c(c(=O)[nH]c(=O)n2C)n1C(C)C	none
CCOC(=O)N1CCN(C(=O)c2ccc3c(SCC(=O)O)c4c(nc3c2)CCC4)CC1	none
CCN(CCCNC(=O)C1CCCN(S(=O)(=O)c2cnc[nH]2)C1)c1ccccc1 (stereo unspecified)	none
CC1(C)Cc2c(sc3c2C(=O)NC(c2cccnc2)N3)CO1 (stereo unspecified)	HIV RNase H inh-1 53.6 | HIV RNase H inh-2 inactive
CCN(CC(=O)Nc1c(C(=O)OC)[nH]c2ccc(C)cc12)c1ccc2c(c1)OCO2	none
CC(=O)C(C(C)=O)c1c(Cl)c(O)c(O)c2c(C(=O)c3ccccc3)coc12	HIV RNase H inh-1 100.3 | HIV RNase H inh-2 63.9
CN1CCN(Cc2nc3c(c(=O)n(C)c(=O)n3C)n2Cc2ccccc2Cl)CC1	none
CCCCc1ccc(CC(=O)O)cc1	HIV RNase H inh-1 55 | HIV RNase H inh-2 inactive
N#CCC(=O)Nc1sc2c(c1C(N)=O)CCCC2	none
COC(=O)c1cccc(Oc2nc(N3CCOCC3)nc(N3CCOCC3)n2)c1	none
COC(=O)C(CCCCNC(=O)OCc1ccccc1)NC(=O)CN (stereo unspecified)	none
COC(=O)c1ccc(OC)c(CSc2nnc(-c3ccc(C)cc3)o2)c1	HIV RNase H inh-1 65.8 | HIV RNase H inh-2 inactive
CCn1c(=O)c(C(=O)NCc2cccnc2)c(O)c2ccccc21	none
Cc1ccc(Cl)cc1N1CCN(S(=O)(=O)c2ccc3c(c2)oc(=O)n3C)CC1	none
N#CCCSc1ccccc1NC(=O)c1ccc(S(=O)(=O)N2CCCC2)cc1	none
CCC(=O)OC1=C2C(=Nc3c(c(=O)n(C)c(=O)n3C)C2c2ccccc2)c2ccccc21 (stereo unspecified)	none
COc1ccc(CC2C(=O)N(C)C(=O)N(C)C2=O)c(OC)c1	none
Cc1sc(-n2c(C)cc(/C=N/n3cnnc3)c2C)c(C#N)c1C	HIV RNase H inh-1 78 | HIV RNase H inh-2 69
Cn1c(=O)c2cc(S(=O)(=O)N3CCC(c4ccccc4)CC3)ccc2n(C)c1=O	none
COc1ccc(OC)c(C2CC(=O)Nc3cc(OC)c(OC)c(OC)c32)c1 (stereo unspecified)	none
Cc1ccc(-n2c(=O)[nH]c3c(C(N)=O)nc(-c4ccc(C)o4)nc32)cc1	HIV RNase H inh-1 55 | HIV RNase H inh-2 inactive
C=C(C)Cn1c(SCCCO)nc2c1c(=O)[nH]c(=O)n2C	none
CCCc1nnc(NC(=O)Cn2c(=O)sc3ccccc32)s1	HIV RNase H inh-1 76 | HIV RNase H inh-2 inactive
Cc1ccc(-c2nnc3n2N=C(c2ccccc2Br)CS3)cc1	none
COc1ccc(CN(Cc2cc3cc4c(cc3[nH]c2=O)OCO4)C(=O)NC2CCCCC2)cc1	none
CCc1nnc(NC(=O)CN2C(=O)c3ccccc3C2=O)s1	none
COc1cccc(-c2nnc(NC(=O)c3cccc(F)c3)o2)c1	none
COc1cccc(-c2nnc(NC(=O)c3ccccc3Br)o2)c1	none
Cc1cccc(NC(=O)c2sc3nc(-c4ccc(F)cc4)cn3c2C)n1	none
O=C(c1cccn2c(=O)c3ccc(Cl)cc3nc12)N1CCN(Cc2ccc3c(c2)OCO3)CC1	none
COc1ccc2ccccc2c1C1CC(=O)N2CN(C3CCCCC3)CSC2=C1C#N (stereo unspecified)	HIV RNase H inh-1 81.5 | HIV RNase H inh-2 60.3
CC1(C)Cc2c(sc3ncnc(N)c23)CO1	none
c1ccc(CNn2nnnc2-c2ccccc2)cc1	none
C[C@H](NC(=O)Nc1ccc2c(c1)OCCO2)C(=O)O	none
Cn1c(=O)n(-c2cccc(Cl)c2)c(=O)n1C	none
